Measurements: PubChem BioAssay (NCATS)
Results filed as inconclusive are left out. Calls of active or inactive are those of the source. The call rests on the fitted dose curve; in most records, active means well fitted curve in the direction sought with a large enough effect; inconclusive means small, poorly fitted or top-dose-only effect, or another doubt; inactive means no such curve, though single readings can be large; an effect the other way counts as inactive or inconclusive.

Assay: P-glycoprotein substrates identified in KB-3-1 adenocarcinoma cell line, qHTS therapeutic library screen (AID 1346986); further: nearly all actives have a fitted effect of over 60% in size;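 further: potency is for cytotoxicity meaning loss of cell viability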
Details: KB-3-1 parental cells viability, CellTiter-Glo, 72 h; series mostly up to 44.5 µM; activity change, negative = cytotoxicity: at the top concentration
Method in brief: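 Compounds were tested in dose-response against KB-3-1 and KB-8-5-11 cells at 37 degree C for 72 h, and viability was measured by luminescence. AC50 values came from curve fitting with class-based activity calls.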
On the % scale 0 is the no-effect control and ±100 the full control effect; potency means the concentration at half of the fitted maximal effect.

SMILES	outcome	Potency
Cn1cc(-c2ccc3nnc(Sc4ccc5nn(C)cc5c4)n3n2)cn1	inactive	
C[C@@H]1O[C@@H](O[C@H]2[C@@H](OC(=O)[C@]34CCC(C)(C)CC3C3=CCC5[C@@]6(C)C[C@H](O)[C@H](O[C@@H]7O[C@H](C(=O)O)[C@@H](O)[C@H](O)[C@H]7O)[C@@](C)(C(=O)O)C6CC[C@@]5(C)[C@]3(C)CC4)OC[C@H](O)[C@@H]2O)[C@H](O)[C@H](O)[C@H]1O[C@@H]1OC[C@@H](O)[C@H](O)[C@H]1O (stereo partly specified)	inactive [at 9.29 µM]	
CC1CC(C(O)C(C)(C)O)OC2CC3(C)C4(C)CCC5C(C)(C)C(=O)CCC5(C)C4CCC3(O)C12O (stereo unspecified)	inactive [at 17.4 µM]	
CC1(C=O)CC[C@]2(C(=O)O[C@@H]3O[C@H](CO)[C@@H](O)[C@H](O)[C@H]3O)CC[C@]3(C)C(=CCC4[C@@]5(C)C[C@H](O)[C@H](O[C@@H]6OC[C@@H](O)[C@H](O)[C@H]6O)[C@@](C)(CO)C5CC[C@]43C)C2C1 (stereo partly specified)	inactive [at 9.29 µM]	
COc1nc2sc(C(=O)NC3CC3)c(N)c2c(C)c1Cl	inactive	
COc1cc2ncnc(Nc3cccc(Cl)c3F)c2cc1OC(=O)N1CCN(C)C[C@H]1C		inactive
CCS(=O)(=O)N1CCN(c2ccc(Nc3ncc(C(N)=O)c(NC4CC4)n3)cc2)CC1		4.61 µM (active)

Assay: P-glycoprotein substrates identified in KB-8-5-11 adenocarcinoma cell line, qHTS therapeutic library screen (AID 1346987); further: nearly all actives have a fitted effect of over 65% in size
Details: KB-8-5-11 (P-gp overexpressing) viability, CellTiter-Glo, 72 h; series mostly up to 44.5 µM; activity change, negative = cytotoxicity: at the top concentration
Method in brief: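 P-gp-mediated resistance screen: KB-8-5-11 cells treated 72 h with compounds in dose-response. CellTiter-Glo viability.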

SMILES	activity change, negative = cytotoxicity	Potency	outcome
C=C1C(O)CC2C(C(=O)O)=COC(O[C@@H]3O[C@H](COC(=O)/C=C/c4ccc(O)cc4)[C@@H](O)[C@H](O)[C@H]3O)C12 (stereo partly specified)	0.234% [at 17.3 µM] (inactive)		
Cn1c(=O)n(-c2ccc(C(C)(C)C#N)cc2)c2c3cc(C#Cc4cccnc4)ccc3ncc21		0.0893 µM (active)	
CC(C)(C)NC(=O)[C@@H](c1cccnc1)N(C(=O)c1ccco1)c1ccc(C(C)(C)C)cc1	-20.2% (inactive)		
O=C1CCC(=O)N(O)CCCCCNC(=O)CCC(=O)N(O)CCOCCNC(=O)CCC(=O)N(O)CCCCCN1	1.95% [at 17.3 µM] (inactive)		
C[C@H](CCC(=O)O)[C@H]1CC[C@H]2[C@@H]3C[C@H](O)[C@@H]4C[C@H](O)CC[C@]4(C)[C@H]3CC[C@]12C	1.66% (inactive)		
N#C[C@@H]1CCCN1C(=O)CNC12CC3CC(CC(O)(C3)C1)C2			inactive
COc1ccc(/C=C\C(=O)O)c(O[C@@H]2O[C@H](CO)[C@@H](O)[C@H](O)[C@H]2O)c1			inactive
CC(=O)O[C@H]1CC[C@@]2(C)C(CC[C@@H](C)[C@]23Cc2c(O)cc4c(c2O3)CN([C@@H](CCC(=O)O)C(=O)O)C4=O)C1(C)C (stereo partly specified)			inactive [at 17.3 µM]
CC1=C(C(=O)OCc2ccccc2)C(c2ccc(-c3ccccc3)cc2)NC(=O)N1CCCCCC(=O)O (stereo unspecified)			inactive
OC[C@H]1O[C@@H](Oc2cc(O)c3c(c2)O[C@@H](c2ccc(O)cc2)[C@H](O)C3)[C@H](O)[C@@H](O)[C@@H]1O			inactive [at 17.3 µM]
C=C[C@@H]1[C@H](O[C@@H]2O[C@H](CO)[C@@H](O)[C@H](O)[C@H]2O)OC=C(C(=O)O)[C@H]1CCOC(=O)/C=C/c1ccc(O)c(O)c1			inactive [at 17.3 µM]
C=C(C(=O)O)C1CCC2(C)CCC(O)C(=C)C2C1 (stereo unspecified)	9.57% (inactive)		
CC#CC(=O)N1CCC[C@H]1c1nc(-c2ccc(C(=O)Nc3ccccn3)cc2)c2c(N)nccn12			inactive [at 17.3 µM]
C[C@@H](O)[C@H](NC(=O)c1ccc(C#Cc2ccc(CN3CCOCC3)cc2)cc1)C(=O)NO	9.35% (inactive)		
Nc1nccn2c(C3CCC(C(=O)O)CC3)nc(-c3cc4cccc(Cl)c4[nH]3)c12 (stereo unspecified)		1.46 µM (active)	
O=C1NC(Cc2c[nH]c3ccccc23)C(=O)NC1Cc1c[nH]c2ccccc12 (stereo unspecified)	4.76% (inactive)		
COc1ccc(C(O)C(C)OC2OC(CO)C(O)C(O)C2O)cc1 (stereo unspecified)			inactive
C=CC(C)(CC/C=C(\C)C(=O)OC)OC1OC(COC(=O)CC(C)(O)CC(=O)O)C(OC2OC(CO)C(O)C(O)C2O)C(O)C1O (stereo unspecified)	7.26% [at 17.3 µM] (inactive)		
CCCn1c(=O)c2[nH]c(-c3ccc(OCC(=O)O)cc3)nc2n(CCC)c1=O			inactive
C/C(=C\CCC(C)CCO)C(=O)O[C@@H]1[C@@H](O)[C@H](OC2OC=C(C(=O)O)C3CCC(C)(O)C23)O[C@H](CO)[C@H]1O (stereo partly specified)			inactive [at 17.3 µM]

SMILES	activity change, negative = cytotoxicity	Potency	outcome
CC(C)=CCC/C(C)=C/CCC1(C)Oc2c(c(O)cc3c2CN(C(CCC(=O)O)C(=O)O)C3=O)CC1O (stereo unspecified)	7.97% [at 17.3 µM] (inactive)		
C=C[C@H]1C(O[C@@H]2O[C@H](CO)[C@@H](O)[C@H](O)[C@H]2O)OC=C2C(=O)N3CCc4c([nH]c5ccccc45)C3CC21 (stereo partly specified)	3.04% [at 17.3 µM] (inactive)		
COc1cc(/C=C/C=O)cc(OC)c1O[C@@H]1O[C@H](CO)[C@@H](O)[C@H](O)[C@H]1O			inactive
C/C1=C\CCC(C)CCO[C@@H]2O[C@H](CO[C@@H]3OC[C@H](O)[C@H](O)[C@H]3OC1=O)[C@@H](O)[C@H](O)[C@H]2O (stereo partly specified)			inactive [at 17.3 µM]
C=C[C@H]1[C@H](O[C@@H]2O[C@H](CO)[C@@H](O)[C@H](O)[C@H]2O)OC=C(C(=O)OC)[C@H]1CCOC(=O)c1cc(O)c(O)c(O)c1	0.853% [at 17.3 µM] (inactive)		
CC1C(=O)OCC2=CCN3CCC(OC(=O)C(C)(O)C1(C)O)C23 (stereo unspecified)			inactive
CC(=O)N[C@@H](CCCCN)C(=O)N(C)[C@@H](CC(C)C)C(=O)N[C@H](C(=O)N(C)[C@@H](Cc1ccccc1)C(=O)N[C@H](Cc1ccccc1)C(N)=O)C(C)C			inactive [at 5.11 µM]
CC(=O)CC1CCC(C(C)C(=O)OCC(O)CO)O1 (stereo unspecified)			inactive
COc1c2c(c(C)c3c1C(=O)OC3)O[C@@]1(C)CCC3(C(C)(C)O)OC(=O)CC[C@]3(C)[C@H]1C2 (stereo partly specified)			inactive [at 17.3 µM]
OC[C@H]1O[C@@H](OCCc2ccccc2)[C@H](O[C@@H]2OC[C@](O)(CO)[C@H]2O)[C@@H](O)[C@@H]1O	0.168% [at 17.3 µM] (inactive)		
O=C(O)c1cc(-c2c(-c3ccccc3)nn3ccccc23)n[nH]c1=O			inactive
CC(=O)OC/C=C(\C)C(CC1C(C)=C(OC(C)=O)C(=O)C2C(C)(C)C(O)CCC12C)OC(C)=O (stereo unspecified)			inactive [at 17.3 µM]
Cn1cc(-c2ccc3nnc(Sc4ccc5nn(C)cc5c4)n3n2)cn1	-3.93% (inactive)		
C[C@@H]1O[C@@H](O[C@H]2[C@@H](OC(=O)[C@]34CCC(C)(C)CC3C3=CCC5[C@@]6(C)C[C@H](O)[C@H](O[C@@H]7O[C@H](C(=O)O)[C@@H](O)[C@H](O)[C@H]7O)[C@@](C)(C(=O)O)C6CC[C@@]5(C)[C@]3(C)CC4)OC[C@H](O)[C@@H]2O)[C@H](O)[C@H](O)[C@H]1O[C@@H]1OC[C@@H](O)[C@H](O)[C@H]1O (stereo partly specified)	1.24% [at 9.29 µM] (inactive)		
CC1CC(C(O)C(C)(C)O)OC2CC3(C)C4(C)CCC5C(C)(C)C(=O)CCC5(C)C4CCC3(O)C12O (stereo unspecified)	-1.42% [at 17.3 µM] (inactive)		
CC1(C=O)CC[C@]2(C(=O)O[C@@H]3O[C@H](CO)[C@@H](O)[C@H](O)[C@H]3O)CC[C@]3(C)C(=CCC4[C@@]5(C)C[C@H](O)[C@H](O[C@@H]6OC[C@@H](O)[C@H](O)[C@H]6O)[C@@](C)(CO)C5CC[C@]43C)C2C1 (stereo partly specified)			inactive [at 9.29 µM]
COc1nc2sc(C(=O)NC3CC3)c(N)c2c(C)c1Cl	-21.8% (inactive)		
COc1cc2ncnc(Nc3cccc(Cl)c3F)c2cc1OC(=O)N1CCN(C)C[C@H]1C		inactive	
CCS(=O)(=O)N1CCN(c2ccc(Nc3ncc(C(N)=O)c(NC4CC4)n3)cc2)CC1		7.31 µM (active)	
